Measured values taken from PubChem BioAssay AID1508602 (The Scripps Research Institute Molecular Screening Center, 2020).
Screen size: about 650,000 compounds; about 6,800 (1%) were called active. Only a selection was taken, and actives are over-represented in it overall. Unmarked numbers belong to inactive results. Cut-off read from the data, not from the text of the source: active = activation above about 4.9%; inactive = the rest.

Molecular target: G-protein coupled receptor 151 (Homo sapiens) (UniProt Q8TDV0)
Sequence (Q8TDV0 whole entry, looked up): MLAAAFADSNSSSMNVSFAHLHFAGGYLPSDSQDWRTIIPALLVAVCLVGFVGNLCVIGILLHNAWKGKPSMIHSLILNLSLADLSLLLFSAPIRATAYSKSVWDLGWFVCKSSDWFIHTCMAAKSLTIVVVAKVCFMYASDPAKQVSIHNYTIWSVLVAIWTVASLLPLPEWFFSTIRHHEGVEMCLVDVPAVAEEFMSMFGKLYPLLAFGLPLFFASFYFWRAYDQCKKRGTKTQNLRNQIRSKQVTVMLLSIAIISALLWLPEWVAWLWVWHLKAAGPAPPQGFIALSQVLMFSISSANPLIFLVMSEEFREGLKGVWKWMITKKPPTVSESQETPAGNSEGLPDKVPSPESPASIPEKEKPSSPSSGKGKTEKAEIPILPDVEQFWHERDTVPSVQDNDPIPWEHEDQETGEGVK
Experiment: activators of human GPR151, primary screen, cell-based, PathHunter beta-arrestin, luminescence (AID 1508602);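 note: 0% = median of compound wells and 100% = cells with positive control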
Conditions: PathHunter beta-arrestin GPR151 cells, at 11.2 µM, stronger effect = higher value

Point of comparison: Cc1cc(C)cc(NC(=O)C(CC(C)C)NS(=O)(=O)c2ccc3c(c2)oc(=O)n3C)c1 (stereo not drawn), activation 3.86%. Against it:
- O=C(Cc1ccccc1)NCc1nnc2n1CCN(Cc1ccc(F)cc1)CC2 — lower, -0.584%
- COc1ccc(-c2coc3cc(OC4OC(COC5OC(C)C(O)C(O)C5O)C(O)C(O)C4O)cc(O)c3c2=O)cc1 (stereo not drawn) — lower, -0.0364%
- CCc1cc2c(=O)c(-c3ccc4c(c3)OCO4)c(C)oc2cc1OC1OC(CO)C(O)C(O)C1O (stereo not drawn) — lower, 0.749%
- CCc1ccc(CN2CCc3nnc(-c4ccccc4)n3CC2)o1 — lower, -0.804%
- CCOC(=O)N1CCC(N2CCC(CO)(CCOc3ccccc3)CC2)CC1 — lower, 0.442%
- CCN1C(=O)CC(C(=O)OC)C12CCN(Cc1ccc(OC)c(OC)c1)CC2 (stereo not drawn) — lower, 2.97%
- CCOc1ccccc1OCCCNCc1ccccc1 — lower, 0.0114%
- CCOc1ccccc1CNCC(C)O (stereo not drawn) — lower, -1.22%
- CNC(=O)c1c(NC(=O)c2ccccc2F)sc2c1CCC(C(C)(C)C)C2 (stereo not drawn) — lower, 2.94%
- O=C1CC(Cc2ccccc2)C(=O)N1c1ccc(Cl)cc1 (stereo not drawn) — lower, 0.299%
- Cc1ccc(Cn2c(=S)[nH]c3ccc(Cl)cc3c2=O)cc1 — lower, 0.529%
- Oc1ccc(-c2cnc3ccc(NC4CCOCC4)nn23)cc1 — lower, -0.504%
- Brc1cccc(-c2cnc3ccc(NC4CCOCC4)nn23)c1 — lower, -0.245%
- O=C(CN(CC1CCCO1)C(=O)CNS(=O)(=O)c1ccccc1)NC1CCCCC1 (stereo not drawn) — lower, 0.636%
- COc1cccc(/C=N/NC(=O)CSc2nc(C)cc(C)n2)c1OC — lower, 1.66%
- Cc1cc(C)nc(SCC(=O)N/N=C/c2ccc(Cl)cc2Cl)n1 — lower, 0.39%
- COc1ccc(C(=O)CCNC(C(=O)O)C(C)O)cc1 (stereo not drawn) — lower, -0.172%
- c1ccc(N2CCN(c3ccccn3)CC2)nc1 — lower, -0.177%
- COc1ccc(/C=N/N2CCN(c3ccccn3)CC2)cc1 — lower, 0.849%
- CCOC(=O)c1sc2nc(SCC(=O)NCc3ccccc3Cl)n(Cc3ccc(Cl)cc3)c(=O)c2c1C — lower, -0.0258%
- Cc1cc(C)c(S(=O)(=O)Nc2cccc(N3CCCS3(=O)=O)c2)c(C)c1 — lower, 0.72%
- Cc1cn2c3c(=O)n(Cc4ccccc4)c(=O)n(C)c3nc2n1C — lower, 0.103%
- Cc1ccccc1C(=O)NNC(=O)c1ccc(NC(=O)C(C)C)cc1 — lower, 1.54%
- CC1CCN(CCCNc2nc(=S)[nH]c3ccccc23)CC1 — lower, -3.01%
- O=C(O)C1CCC(CNc2nc(=S)[nH]c3ccccc23)CC1 (stereo not drawn) — lower, -0.367%
- CCCCn1c(N)c(N(CC(C)C)C(=O)CCC(=O)O)c(=O)[nH]c1=O — lower, -0.868%
- CCN1CCN(C(C)C(=O)Nc2cc(C)on2)CC1 (stereo not drawn) — lower, -5.25%
- CC1C(=O)NC(=O)N1c1ccc(Cl)cc1 (stereo not drawn) — lower, 2.6%
- COc1cn2c(cc1=O)C(=O)N(CCNC(=O)c1cccc(F)c1)CC2 — lower, 0.552%
- C=CCC(CC=C)(NC(=O)c1ccc([N+](=O)[O-])cc1)c1ccccc1 — lower, 2.8%
- CCN1/C(=C/c2ccc3cc(C)ccc3[n+]2CC)Sc2ccc(OC)cc21 — lower, 1.84%
- CCC(/C=C1\Sc2ccc(-c3ccccc3)cc2N1CC)=C\c1sc2ccc3ccccc3c2[n+]1CC — lower, -0.19%
- CCCc1cc(=O)[nH]c(SCC(=O)Nc2ccc(C(N)=O)cc2)n1 — lower, -0.889%
- COc1ccc(N2C(=O)C3CCCN3C2c2cc(OC)c(OC)cc2OC)cc1 (stereo not drawn) — lower, -1.11%
- COc1cccc(N2C(=O)C3CCCN3C2c2ccc(F)cc2)c1 (stereo not drawn) — lower, 1.08%
- CCOC(=O)COc1cccc2c(=O)n(CC(=O)Nc3cccc(Cl)c3)ccc12 — lower, -0.932%
- CC(C)(C)CC(C)(C)c1ccc(OCC(=O)NNC(=O)c2ccccc2Cl)cc1 — lower, -0.581%
- CCSc1nnc(NC(=O)CSc2nc3ccccc3[nH]2)s1 — lower, 0.0173%
- CCOC(=O)c1c(NC(=O)CSc2nc3ccccc3[nH]2)sc2c1CCC2 — lower, -0.467%
- C=CCn1cnc2sc(C)c(-c3ccc(Cl)cc3)c2c1=O — lower, 1.23%
- C=CCSc1nnc(-c2cc(N(C)C)nc(N(C)C)n2)n1C — lower, 3.52%
- COCC1CCN(C(=O)c2cc(COc3ccc4ncccc4c3)on2)C1 (stereo not drawn) — lower, 2.98%
- O=C(c1cc(COc2ccc3ncccc3c2)on1)N1C[C@@H]2CCC[C@H]1C2 — lower, 0.767%
- Cc1[nH]c2ccccc2c1C(=O)CN1CCN(c2ccccc2)CC1 — lower, -0.808%
- Cc1cc2c(cc1C)NC(CC(=O)Nc1ccc(Cl)cc1Cl)C(=O)N2 (stereo not drawn) — lower, -1.58%
- O=C(Nc1ccc(Cl)c(-c2nc3ccccc3o2)c1)c1cc([N+](=O)[O-])ccc1Cl — lower, 0.267%
- COc1ccc(C(=O)NNC(=O)c2cccc(Cl)c2)cc1OC — lower, 1.28%
- Cc1cc(C)cc(OCC(=O)NNC(=O)c2cccc(Cl)c2)c1 — lower, 0.56%
- CCOC(=O)N1CCN(C(=O)CSc2nnc(-c3ccc(OC)cc3)o2)CC1 — lower, -0.713%
- COc1ccc(-c2cn3c(NC(=O)c4ccccc4)cnc3cn2)cc1 — lower, -2.03%
- COc1cc(/C=N/NC(=O)c2cccs2)cc(OC)c1OC — lower, -1.73%
- O=C(N/N=C/c1cccc(Cl)c1Cl)c1ccc(O)cc1 — lower, 0.598%
- COc1ccc(CNCc2cccn2-c2sc(C)c(C)c2C(=O)O)cc1 — lower, 0.477%
- C=CCN(c1ccc(C(=O)Nc2ccc(Br)c(Cl)c2)cc1)S(C)(=O)=O — lower, 0.888%
- C=CCN(c1ccc(C(=O)Nc2cc(C)cc(C)c2)cc1)S(C)(=O)=O — lower, -0.236%
- CCOC(=O)c1ccc(NC(=O)CSc2nc(NCc3ccc(Cl)cc3)c3ccccc3n2)cc1 — lower, -0.895%
- O=C(Nc1cccc(Cl)c1)N(C1=NCCC1)c1ccc(Cl)cc1 — lower, 0.148%
- CC(=O)c1c(C)[nH]c(C(=O)CN2CCN(C(=O)c3ccccc3)CC2)c1C — lower, 0.331%
- CCc1c(C(=O)N2CCN(c3cccc(Cl)c3)CC2)[nH]c(C)c1C(C)=O — higher, 4.26%
- COc1ccc(C(=O)NCCc2ccc(F)cc2)cc1[N+](=O)[O-] — lower, 0.474%
- COc1cccc(-c2nnc(N)s2)c1 — lower, -0.725%
- Cc1cnc(C(=O)N2CCc3ccc(NC(=O)Cc4ccccc4F)cc3C2)cn1 — lower, 1.39%
- CCOC(=O)N1CCN(Cc2nc3c(c(=O)n(C)c(=O)n3C)n2CC(C)C)CC1 — lower, -1.33%
- COc1ccccc1C1CCCN1C(=O)C1CC(Cc2ccc(F)cc2)=NO1 (stereo not drawn) — lower, 1.31%
- Cc1nc(N2CCCC2C(=O)N2CC3CCC2C3)nc2ccccc12 (stereo not drawn) — lower, 0.0962%
- O=C(O)CCC(=O)N1N=C(c2ccc(O)cc2)CC1c1ccc(Br)cc1 (stereo not drawn) — lower, 0.932%
- CCc1cc(C(=O)COc2ccc([N+](=O)[O-])cc2)c(O)cc1O — lower, -0.273%
- Cc1cc(Oc2ncnc(N)c2[N+](=O)[O-])cc(C(C)C)c1 — lower, 1.22%
- NC(=O)c1ccnc(N2CCc3ccccc3C2)c1 — lower, 0.149%
- CN1C(=O)NC(=O)/C(=C\c2ccc(-c3ccc(Br)c(Cl)c3)o2)C1=O — lower, -0.645%
- COc1cc(C=O)ccc1OCc1ccc(Br)cc1 — lower, -0.687%
- COc1cc(C=O)ccc1OCCOc1ccc(C=O)cc1OC — lower, -1.4%
- O=C(CC1=CCCCC1)NCC1Cc2cc(F)cc(-c3cncnc3)c2O1 (stereo not drawn) — lower, -1.03%
- CCc1cccc(C)c1NC(=O)/C=C/C(=O)O — lower, 0.671%
- CCCNC(=O)c1ccc(Cl)cc1[N+](=O)[O-] — lower, 1.13%

For COc1cc(-c2coc3cc(O[C@@H]4O[C@H](CO)[C@@H](O)[C@H](O)[C@H]4O)c(OC)c(O)c3c2=O)cc(O)c1OC, the activation was 8.99% (active).
For C=CCN1C(=O)CC(C(=O)OC)C12CCN(C1CCN(C(=O)OCC)CC1)CC2 (stereo not drawn), the activation was 12.8% (active).
In the case of CCCCOc1ccccc1CNCC, the activation is reported as 6.95% (active).
For c1ccc2sc(-c3cnc4ccc(NC5CCOCC5)nn34)cc2c1, the activation was 5.94% (active).
With CC(/C=N\NC(=O)CSc1nc(C)cc(C)n1)=C\c1ccccc1 the activation was 9.38% (active).
C(=N\N1CCN(c2ccccn2)CC1)/C1=C(N2CCOCC2)C(=C/c2ccccc2)/CC1 was tested, and the activation was 6.77% (active).
In the case of CCN1CCCC1CNc1nc(=S)[nH]c2ccccc12 (stereo not drawn), the activation is reported as 9.1% (active).
CCN1/C(=C/c2ccc3cc(C)ccc3[n+]2CC)Sc2ccc(-c3ccccc3)cc21 was tested, and the activation was 18.5% (active).
With COc1ccc(N2C(=O)C3CCCN3C2c2cccc(OC)c2)cc1 (stereo not drawn) the activation was 6.4% (active).
In the case of CCOC(=O)c1ccc2nc(NC(=O)CSc3nc4ccccc4[nH]3)sc2c1, the activation is reported as 7.06% (active).
For CCN(CC)C1CCN(C(=O)c2cc(COc3ccc4ncccc4c3)on2)C1 (stereo not drawn), the activation was 5.71% (active).
For COc1ccc(COC(=O)NNC(=O)c2cccc(Cl)c2)cc1, the activation was 6.17% (active).
In the case of O=C(N/N=C/c1cccc(Cl)c1Cl)c1cccs1, the activation is reported as 10.6% (active).
In the case of C=CCN(c1ccc(C(=O)Nc2ccc(OCc3ccccc3)cc2)cc1)S(C)(=O)=O, the activation is reported as 5% (active).
For CC(=O)c1c(C)[nH]c(C(=O)N2CCN(c3ccc(Cl)cc3)CC2)c1C, the activation was 5.19% (active).
With COc1ccccc1C1CCCN1C(=O)C1CCN(c2nc(C)c3ccccc3n2)CC1 (stereo not drawn) the activation was 11.3% (active).
With COc1ccc(C=O)cc1OCc1ccc(F)cc1 the activation was 4.92% (active).
